# Assay outcomes from PubChem.
# Shn3 3UTR inh = reduction of Shn3 3'UTR firefly luciferase signal, primary screen, Schnurri-3 inhibitor project, cell-based, Clone20 osteoblasts, set 2. Clone20 osteoblast Shn3 3'UTR firefly luciferase, 24 h. inhibition, % at 12.5 µM. 0.52% of 360,000 active. AID 588674, 2011;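 active = mean inhibition of at least 75% with every replicate also reaching 75%; inconclusive = mean inhibition at least 75% but some replicate below; inactive = mean inhibition below 75%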;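 also: 0% = median of neutral control wells and 100% = pilot-screen positive control compound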
# SRC2 inh = inhibition of GAL4-SRC2 driven luciferase reporter, primary screen, SRC2 inhibitor project, cell-based, luminescence; 0.17% of 370,000 active; inhibition, % at 9 µM; HEK293 GAL4-SRC2 luciferase reporter; Nuclear receptor coactivator 2 (Homo sapiens), Q15596;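 active = inhibition above the mean inhibition of all tested compounds plus 3 SD, set per campaign, cut at about 52% in these data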;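 also: 0% = DMSO treated cells and 100% = cells given Gossypol at 36 µM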
# Gli-Sufu antag = Gli-Sufu pathway antagonists, primary screen, luciferase luminescence, Sufu-KO-LIGHT cells, uHTS | Sufu-KO-LIGHT fibroblasts, Gli luciferase reporter luminescence | inhibition, % at 5 µM | 0.74% of 340,000 active;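 active = inhibition above about 55%, limit read from the data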;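 also: 0% = DMSO-treated cells and 100% = wells with medium but no cells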
# LRH-1 inv ag = LRH-1 (NR5A2) inverse agonists, primary screen, cell-based, luminescence, HEK293T, StAR-luciferase reporter; Nuclear receptor subfamily 5 group A member 2 (Homo sapiens), O00482; 0.13% of 360,000 active; inhibition, % at 3.6 µM; LRH-1 transfected, 24 h;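 active = inhibition above the mean inhibition of all tested compounds plus 3 SD, cut at about 73% in these data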;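 also: 0% = DMSO wells and 100% = reporter-only cells lacking LRH-1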
# SRC1 inh = SRC1 coactivator transcriptional activity inhibitors, primary screen, cell-based, luminescence | 0.12% of 360,000 active | Nuclear receptor coactivator 1 (Homo sapiens), Q15788 | HEK293 GAL4-SRC1 luciferase reporter | inhibition, % at 3.6 µM;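 active = inhibition above the campaign mean plus 3 SD, with each screening campaign given its own cutoff, cut at about 60% in these data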;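 also: 0% = DMSO treated cells and 100% = gossypol at 36 µM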
# Target sequence (Q15788 whole entry, looked up, the tested form may be a part): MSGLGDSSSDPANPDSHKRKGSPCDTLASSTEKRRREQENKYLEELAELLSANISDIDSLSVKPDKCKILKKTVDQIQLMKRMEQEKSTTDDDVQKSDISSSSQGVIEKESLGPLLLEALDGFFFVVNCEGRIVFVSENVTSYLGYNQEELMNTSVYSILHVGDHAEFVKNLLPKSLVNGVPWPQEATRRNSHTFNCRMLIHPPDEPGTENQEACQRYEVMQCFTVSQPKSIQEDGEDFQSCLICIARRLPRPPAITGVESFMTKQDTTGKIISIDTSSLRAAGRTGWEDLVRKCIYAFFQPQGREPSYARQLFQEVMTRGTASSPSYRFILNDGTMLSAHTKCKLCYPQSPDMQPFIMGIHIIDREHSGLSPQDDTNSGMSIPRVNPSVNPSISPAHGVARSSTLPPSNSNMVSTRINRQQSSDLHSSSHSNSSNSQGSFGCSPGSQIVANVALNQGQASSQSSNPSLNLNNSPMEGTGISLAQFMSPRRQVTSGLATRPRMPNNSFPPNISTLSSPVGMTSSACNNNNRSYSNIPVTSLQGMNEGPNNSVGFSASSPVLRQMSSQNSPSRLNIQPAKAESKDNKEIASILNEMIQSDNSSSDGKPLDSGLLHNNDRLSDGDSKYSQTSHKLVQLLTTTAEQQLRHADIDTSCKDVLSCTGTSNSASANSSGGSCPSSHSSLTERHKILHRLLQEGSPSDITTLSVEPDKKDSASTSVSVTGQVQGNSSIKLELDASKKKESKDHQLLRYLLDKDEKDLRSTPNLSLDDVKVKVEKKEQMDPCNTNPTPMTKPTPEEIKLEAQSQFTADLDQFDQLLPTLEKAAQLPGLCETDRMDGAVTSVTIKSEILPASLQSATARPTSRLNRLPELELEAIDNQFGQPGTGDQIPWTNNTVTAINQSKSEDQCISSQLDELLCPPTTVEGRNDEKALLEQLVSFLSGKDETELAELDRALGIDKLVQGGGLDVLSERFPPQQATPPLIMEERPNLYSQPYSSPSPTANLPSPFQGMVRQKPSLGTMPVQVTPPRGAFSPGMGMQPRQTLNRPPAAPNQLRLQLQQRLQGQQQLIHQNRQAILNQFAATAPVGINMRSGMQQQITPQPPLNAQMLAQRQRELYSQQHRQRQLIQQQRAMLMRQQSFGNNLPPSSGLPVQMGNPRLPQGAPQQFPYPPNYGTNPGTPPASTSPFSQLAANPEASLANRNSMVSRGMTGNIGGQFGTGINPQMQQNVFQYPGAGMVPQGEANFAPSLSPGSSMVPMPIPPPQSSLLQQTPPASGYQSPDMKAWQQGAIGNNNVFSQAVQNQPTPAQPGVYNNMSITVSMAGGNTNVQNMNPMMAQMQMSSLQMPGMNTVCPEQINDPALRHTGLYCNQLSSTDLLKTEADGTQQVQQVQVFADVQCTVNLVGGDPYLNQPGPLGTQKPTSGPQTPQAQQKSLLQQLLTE
# SRC3 inh = SRC3 coactivator transcriptional activity inhibitors, primary screen, cell-based, luminescence; HEK293 GAL4-SRC3 luciferase reporter; inhibition, % at 3.6 µM; 0.17% of 360,000 active; AID 588352, 2011;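 active = inhibition above a per-campaign cutoff, the mean of all compounds plus 3 SD, cut at about 60% in these data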;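 also: 0% = DMSO-treated cells and 100% = gossypol-treated cells at 36 µM; higher means less SRC3-driven luciferase light from the GAL4 reporter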
# Gli antag conf = Gli-SUFU pathway antagonists, confirmation, single concentration, luciferase luminescence, Sufu-KO-LIGHT cells; shares compounds with Gli-Sufu antag; Gli luciferase reporter; AID 602428, 2012; inhibition, % at 5 µM; 40% of 2,500 active;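 active = mean inhibition at 5 µM reaching about 45%, limit read from the data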;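 also: plate controls were DMSO-treated cells for no effect and wells lacking cells for full effect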
# Gli cytotox = cytotoxicity in Sufu-KO-LIGHT cells, confirmation, cytotoxicity control for Gli-SUFU antagonist project, cell-based, ATP luminescence, single concentration; cytotoxicity, % at 5 µM; 32% of 2,500 active; shares compounds with Gli-Sufu antag; AID 651994, 2013;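 active = mean cytotoxicity at 5 µM above about 25%, limit read from the data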;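 also: cells exposed to compound overnight for roughly 16 to 18 hours; plate controls were DMSO wells with cells for no effect and medium without cells for full effect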
# Wnt3a counter = Wnt3a reporter signal inhibition, confirmation, counter-screen for Gli-SUFU antagonist project, Wnt-LIGHT cells, luminescence, single concentration. shares compounds with Gli-Sufu antag. Wnt3a-driven luciferase reporter. inhibition, % at 6.25 µM. 20% of 2,500 active;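 active = mean inhibition above about 25%, limit read from the data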
# Starred values were filed as active, the others as inactive; ? = inconclusive; . = no result shown; ! = not confirmed by another sample. The list is not random: actives were taken first. Their share in the collection is about 1.1%.
SMILES,Shn3 3UTR inh,SRC2 inh,Gli-Sufu antag,LRH-1 inv ag,SRC1 inh,SRC3 inh,Gli antag conf,Gli cytotox,Wnt3a counter
Nn1c(SCC(=O)Nc2nccs2)nnc1-c1cc(-c2ccc(Cl)cc2)n[nH]1,.,-33.1,.,.,.,.,.,.,.
COC(=O)[C@]12C[C@H](CC(=O)NCc3cccs3)C(=O)N(Cc3ccc4c(c3)OCO4)C1=C[C@H](C(C)C)O[C@@H]2C1CC1,.,4.0,.,.,.,.,.,.,.
COc1cc(/C=N/NC(=O)c2ccncc2)ccc1OC(C)=O,0.5,11.5,58.4*,-2.4,11.8,5.2,16.9,2.6,7.2
N#Cc1cc2ccncc2c2ccccc12,9.8,27.0,.,-6.5,29.3,20.0,.,.,.
Cc1c(CCOC(=O)CC23CC4CC(CC(C4)C2)C3)sc[n+]1Cc1ccccc1,24.9,13.6,54.2,3.3,5.5,27.9,58.4*,32.1*,-49.2
O=C(C[C@@H]1C/C=C\C[C@H](NC(=O)OCC2c3ccccc3-c3ccccc32)C(=O)OC[C@H]2CCCN2C1=O)N[C@H](CO)Cc1ccccc1,79.6,-22.5,67.7*,12.0,-1.4,-27.2,65.0*,24.0,-18.9
Cc1cc(NC(=O)C2CCN(S(=O)(=O)Cc3ccccc3)CC2)ccc1-n1cnnn1,13.8,12.0,59.9*,-5.5,-1.1,10.1,27.6,11.7,-36.1
COc1ccc(C(C(=O)N(C)C2CCCC2)N(Cc2ccc(F)cc2)C(=O)c2cc(C)on2)cc1OC (stereo unspecified),.,-44.5,.,.,.,.,.,.,.
COc1ccc(C(=O)NC2CC3CCCC(C2)N3Cc2ccccc2)cc1OC (stereo unspecified),-0.4,18.8,57.3*,-1.6,-20.3,-16.0,10.9,-4.5,-29.0
COc1ccc(S(=O)(=O)N2CCN(Cc3ccccc3)CC2)c(C)c1,16.0,-19.4,5.3,0.2,-23.9,2.9,.,.,.
Cc1ccc(C(=O)NC2CCN(Cc3ccccc3)CC2)cc1S(=O)(=O)N1CCOCC1,27.2,14.2,61.4*,14.5,-2.5,18.8,17.9,18.6,4.0
Cc1nnsc1C(=O)Nc1ccc(S(=O)(=O)N2CCC(C)CC2)cc1,48.6,5.5,54.4,-8.9,-2.0,10.8,27.6,22.5,-58.8
CCN(CC)c1ccc(CNc2nc3ccccc3n2CCN2CCCCC2)cc1,92.4*,24.2,67.2*,-7.3,-52.7,15.1,41.5,23.2,16.1
O=C(CCCc1nc(-c2ccccc2)no1)NC1CCCC1,-9.1,9.5,16.4,3.4,-17.0,7.1,.,.,.
O=C(Nc1ccncc1)C1COc2ccccc2O1 (stereo unspecified),2.6,-10.6,-19.2,-13.6,-15.3,-13.0,.,.,.
NS(=O)(=O)c1ccc(CNc2ncnc3sccc23)cc1,-6.4,-2.6,-12.2,4.3,-65.0,1.4,.,.,.
C/C(=N\Nc1cc(N2CCCCC2)nc(C)n1)c1ccc(Br)cc1,82.8,-6.5,79.0*,-1.5,7.6,5.7,52.3*,44.9*,22.4
O=C(Cc1cccs1)Nc1ccc2c(c1)C(=O)OC2,-8.6,1.5,99.0*,2.3,3.0,2.5,14.8,4.8,1.6
CN1/C(=C\C(=S)NC(=O)c2cccc(Br)c2)C(C)(C)c2ccccc21,77.3,25.1,72.3*,8.0,5.0,13.1,56.0*,12.6,9.4
Cc1nnc(NCc2ccncc2)c2ccccc12,-6.0,-10.1,51.0,-23.3,6.9,-15.2,21.9,19.4,-5.4
CCOC(=O)Nc1ccc2c(c1)N(C(=O)CNC)c1ccccc1CC2,-11.6,-19.0,51.2,-2.3,-0.1,-11.4,8.1,-1.6,-14.2
CC(=NNC(=S)N1CCCCC1)c1cccc(C)n1,76.5,-28.7,11.9,-11.8,-3.6,24.3,.,.,.
Cc1c(N)cc(C(=O)N2CCOCC2)cc1[N+](=O)[O-],-34.0,-24.6,92.9*,5.7,-4.8,-5.4,16.3,-12.4,13.6
Cc1ccccc1CCNC(=O)Cn1nc(C)c2c(C)n(-c3ccccc3)nc2c1=O,11.5,-8.7,3.6,15.9,-4.8,-0.5,.,.,.
COc1ccc(OC)c(NC(=O)C2CCN(S(=O)(=O)c3c(C)noc3C)CC2)c1,10.5,-9.4,94.1*,10.9,-6.4,3.1,24.9,-1.5,6.6
SMILES,Shn3 3UTR inh,SRC2 inh,Gli-Sufu antag,LRH-1 inv ag,SRC1 inh,SRC3 inh,Gli antag conf,Gli cytotox,Wnt3a counter
CC(NC(=O)c1cccc(Cl)c1)C1CC2CCC1C2 (stereo unspecified),4.7,10.9,-8.9,2.4,-3.6,5.7,.,.,.
O=C(NC1CCCCN(Cc2ccc(OC(F)(F)F)cc2)C1=O)c1cccc(C(F)(F)F)c1 (stereo unspecified),.,-1.5,.,.,.,.,.,.,.
Cc1cc(S(=O)(=O)N2CCCC(C(=O)Nc3ccc(C(=O)O)cc3)C2)ccc1Cl (stereo unspecified),-7.0,-0.5,55.4*,-1.6,-0.5,9.9,16.2,-6.9,14.5
CCCCc1c(O)c2ccccc2n(CCCC)c1=O,-5.3,-15.3,-0.1,-1.3,0.8,11.7,.,.,.
Cc1nc2ccc(NS(=O)(=O)c3ccc(F)c(C)c3)cc2[nH]1,64.3,21.8,61.5*,17.7,21.7,20.5,49.3*,21.4,27.4*
Nc1ccc(-c2cc3ccccc3oc2=O)cc1,76.6,85.5*,61.5*,56.5,41.8,64.8*,71.7*,9.4,103.0*
CCCCCn1c(=N)n(CC(O)COc2ccccc2OC)c2ccccc21 (stereo unspecified),86.3*!,1.1,81.4*!,16.1,-26.7,3.4,41.5,17.0,-13.6
CCOCCCn1c(SCc2nc3ccccc3s2)nc2ccccc2c1=O,14.0,-45.7,54.5,-24.9,-61.5,-57.4,30.0,15.7,-145.0
Cc1nc2ccc(NC(=O)c3ccc(F)cc3Cl)cc2c(=O)[nH]1,.,-12.5,.,.,.,.,.,.,.
C[C@H](CO)N1C[C@H](C)[C@@H](CN(C)S(=O)(=O)c2ccc(Cl)cc2)Oc2ccc(NS(=O)(=O)c3ccccc3)cc2CC1=O,-4.9,12.7,58.1*,-23.4,-3.5,-0.6,9.9,-12.3,-22.3
O[C@H](COc1cccc(C(F)(F)F)c1)CN1CCC(C(O)(c2ccccc2)c2ccccc2)CC1,.,-9.9,.,.,.,.,.,.,.
COc1ccccc1NC(=O)Nc1ccc(Cc2ccncc2)cc1,-7.3,-11.1,50.3,-34.4,1.8,3.6,14.9,6.9,-37.9
COc1cc(CNCCc2ccc(S(N)(=O)=O)cc2)ccc1OCc1ccc(Cl)cc1,44.5,13.1,2.8,0.7,-2.1,-17.2,.,.,.
O=C(C1CCN(c2ncnc3c2sc2cccc(F)c23)CC1)N1CCN(Cc2ccc(F)cc2)CC1,.,-12.1,.,.,.,.,.,.,.
CC(C)N1CCCCC(NC(=O)c2ccc(Cl)cc2Cl)C1=O (stereo unspecified),.,-23.6,.,.,.,.,.,.,.
